GLP-1R agonist: GLP-1 receptor (human) agonism; P43220; HEK293 GLP-1R CRE-luciferase, luminescence, 4-6 h; cells express a hypersensitive GLP-1R form; Potency, µM (series often up to 45.6 µM), most hits filed as activators; actives 0.007% (n = 380,000); AID 624172
Target sequence (P43220 whole entry, looked up): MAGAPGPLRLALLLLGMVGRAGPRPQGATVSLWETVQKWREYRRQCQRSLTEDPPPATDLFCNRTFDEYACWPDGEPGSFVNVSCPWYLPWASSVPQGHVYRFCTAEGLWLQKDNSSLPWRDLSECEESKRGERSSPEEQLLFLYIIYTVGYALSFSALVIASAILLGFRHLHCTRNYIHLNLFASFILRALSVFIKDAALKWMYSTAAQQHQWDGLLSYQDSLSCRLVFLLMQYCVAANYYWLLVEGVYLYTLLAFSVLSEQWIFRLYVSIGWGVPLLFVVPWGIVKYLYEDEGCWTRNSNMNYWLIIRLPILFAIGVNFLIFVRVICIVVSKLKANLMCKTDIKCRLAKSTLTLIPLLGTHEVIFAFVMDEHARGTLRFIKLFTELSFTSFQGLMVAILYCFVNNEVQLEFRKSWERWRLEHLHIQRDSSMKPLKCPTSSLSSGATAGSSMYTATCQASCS
PTHR1 agonist: activates the human parathyroid hormone receptor PTHR1 | actives 0.075% (n = 410,000) | HEK293 GP2 PTHR1 cells, GloSensor cAMP luminescence, 1 h | Potency, µM (titrated, usually from 115 µM), actives largely listed as activators | Q03431; further: nearly all actives have a fitted effect of over 55% in size
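HEK-293-derived GP2 cells expressing PTHR1 and a GloSensor cAMP reporter, 3,000/well, plated overnight, given luciferin plus IBMX (each 0.5 mM as added) for 1 h at 37 °C, then compound for 1 h at 37 °C. Luminescence was read after 15 min at room temperature.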
LDHA block: LDHA (human) enzyme inhibition. P00338. purified LDHA, NADH/diaphorase-resazurin fluorescence; hits give low values. activity change, % (values are at about 110 or 230 µM). actives 0.15% (n = 480,000). AID 1347041; in the data active means activity change below about -30%; inconclusive means mostly about -25% to -30%
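Human LDH5 (2 nM) was incubated with 0.06 mM NADH and 0.2 mM pyruvate for 5 min at room temperature in Tris pH 7.4. Remaining NADH was coupled through diaphorase/resazurin, and resorufin fluorescence was read at 0 and 20 min.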
GLP1R inv ag: inverse agonists of human GLP-1 receptor; HEK293 GLP-1R CRE-luciferase, luminescence, 24 h; GLP-1R form is constitutively active; Potency, µM (highest dose often 38.3 µM), actives largely listed as inhibitors; actives 1.6% (n = 410,000); AID 624417; further: nearly all actives have a fitted effect of over 55% in size
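GLP-1R inverse agonism mode: basal reporter luminescence in engineered HEK293 cells measured after one day of compound exposure at 37 deg C, with a 12 min room-temperature detection step.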
IDH1 R132H inh: inhibitors of human mutant IDH1 R132H. IDH1-R132H enzyme, NADPH consumption, diaphorase/resazurin fluorescence. Potency, µM (series often up to 76.6 µM), actives largely listed as inhibitors. actives 0.093% (n = 390,000). AID 602179; further: nearly all actives have a fitted effect of over 65% in size
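IDH1-R132H (0.5 ug/mL) preincubated 30 min with compound, then NADPH (0.016 mM) and alpha-KG (2 mM) added; 80 min at RT, pH 7.5. Remaining NADPH coupled via diaphorase/resazurin to fluorescence (540/590 nm); concentration-response curves normalized to no-enzyme control.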
GLP1R cytotox: cytotoxic in the GLP-1 receptor inverse agonist counter-screen. actives 0.13% (n = 410,000). Potency, µM (titrated, usually from 38.3 µM), most hits filed as inhibitors. AID 624418. HEK293 cAMP-luciferase reporter cells, luminescence, 24 h;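 further: loss of luciferase light is scored as toxicity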
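Compound-treated cells are incubated 24 hr at 37 deg C under 5% CO2 after a 12 hour attachment period, then luciferase detection reagent is added and luminescence is measured following 12 min at room temperature; lowered signal indicates toxicity.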
Each line names hits and unclear results; the compound was inactive in the other large screens. Most compounds without a hit are left out; they make up all but 1.7% or so of the library. Unless noted, the call rests on the fitted dose curve; in most records, active means well fitted curve in the direction sought with a large enough effect; inconclusive means small, poorly fitted or top-dose-only effect, or another doubt; inactive means no such curve, though single readings can be large; an effect the other way counts as inactive or inconclusive.

CN(C)c1ccc([N+](=O)[O-])cc1	none (no result: GLP-1R agonist, PTHR1 agonist, GLP1R inv ag, IDH1 R132H inh, GLP1R cytotox)
c1ccc(Cn2nnnc2C(c2ccccc2)N2CCN(c3nc4ccccc4s3)CC2)cc1 (stereo unspecified)	none
Cc1cc(C)n(CC(O)Cn2c3ccc(Br)cc3c3cc(Br)ccc32)c(=O)n1 (stereo unspecified)	GLP1R inv ag 11µM
COc1ccc(C(=O)NCCc2csc(-c3cccs3)n2)cc1	none (no result: GLP-1R agonist, PTHR1 agonist, GLP1R inv ag, IDH1 R132H inh, GLP1R cytotox)
CCCNC(=O)c1cnn(-c2ccc(C)c(C)c2)c1C1CCN(C(=O)OC(C)(C)C)CC1	none (no result: GLP-1R agonist)
O=C1/C(=C/c2cccs2)N=C(c2cccs2)N1Nc1ccccc1	GLP1R inv ag 10µM
O=C(CSc1nc(Cl)nc2nc[nH]c12)Nc1cccc(Cl)c1	LDHA block -35 (no result: GLP-1R agonist, PTHR1 agonist, GLP1R inv ag, IDH1 R132H inh, GLP1R cytotox)
CCc1ccc(CNCC(O)c2ccccc2)cc1 (stereo unspecified)	none (no result: GLP-1R agonist, PTHR1 agonist, GLP1R inv ag, IDH1 R132H inh, GLP1R cytotox)
O=S(=O)(/C=C/C=C/S(=O)(=O)c1ccccc1)c1ccccc1	GLP1R cytotox 0.63µM
CCNC(=S)N/N=C/c1cc(C)n(-c2ccc(Cl)cc2)c1C	none
O=C(NCCc1ccccc1F)c1ccc2c(c1)OCCO2	GLP1R inv ag 0.89µM
CCn1c(SCC(=O)c2ccc(Br)s2)nnc1-c1ccccc1	none (no result: GLP-1R agonist, PTHR1 agonist, GLP1R inv ag, IDH1 R132H inh, GLP1R cytotox)
CC(C)(C)OC(=O)N1CCC(c2c(C(=O)Nc3ccc4c(c3)OCCO4)cnn2-c2ccc(F)cc2F)CC1	GLP1R inv ag inconclusive (no result: GLP-1R agonist)
CC1CCN(C(=O)CSc2nc(C3CC3)nc3ccccc23)CC1	GLP1R inv ag inconclusive
CO/N=C(\Cn1ncc(NC2CCCCC2)c(Br)c1=O)c1ccc(Cl)cc1	GLP1R inv ag inconclusive
CCOC(=O)C1(Cc2ccccc2C)CCCN(C(=O)c2ccoc2)C1 (stereo unspecified)	none
CCCOC(=O)C1=C(C)Nc2nnnn2C1c1cc(Br)ccc1OCC (stereo unspecified)	LDHA block -32 (no result: GLP-1R agonist, PTHR1 agonist, GLP1R inv ag, IDH1 R132H inh, GLP1R cytotox)
O=[N+]([O-])c1cccc(-c2nc(-c3cccs3)c(-c3cccs3)[nH]2)c1	GLP1R inv ag 2.5µM
CC(C)CC(=O)Nc1cccc(-c2csc(-c3ccccc3)n2)c1	GLP1R inv ag 10µM
CCOC(=O)c1c(-c2ccccc2)oc2ccc(OCC(O)CN(C)C)cc12 (stereo unspecified)	GLP1R inv ag 2.8µM, GLP1R cytotox inconclusive
Cc1ccc(C)c(N2CCN(S(=O)(=O)c3ccc4c(c3)OCCO4)CC2)c1	GLP1R inv ag inconclusive
COc1ccccc1-c1nc(SCc2cc(=O)n3c4c(sc3n2)CCCC4)n[nH]1	LDHA block -33 (no result: GLP-1R agonist, PTHR1 agonist, GLP1R inv ag, IDH1 R132H inh, GLP1R cytotox)
COCc1c(C(=O)N2CCN(Cc3nc4ccccc4s3)CC2)oc2ccccc12	LDHA block -33, GLP1R inv ag inconclusive
CCCOc1ccc(Br)cc1C1C(C(=O)OCC)=C(C)Nc2nnnn21 (stereo unspecified)	none (no result: GLP-1R agonist, PTHR1 agonist, GLP1R inv ag, IDH1 R132H inh, GLP1R cytotox)
CCOc1ccc(OCc2cccc(C(=O)Nc3ccc(CN4CCCCC4)cc3)c2)cc1	GLP1R inv ag 4.5µM, GLP1R cytotox inconclusive
c1ccc(-c2nnn(Cc3coc(-c4ccccc4)n3)n2)cc1	none (no result: GLP-1R agonist, PTHR1 agonist, GLP1R inv ag, IDH1 R132H inh, GLP1R cytotox)
O=[N+]([O-])c1ccc(SNc2ccccc2)c([N+](=O)[O-])c1	GLP1R inv ag 11µM, GLP1R cytotox inconclusive
Cn1c(-c2ccccc2)cnc1SCC(=O)N1CCCCC1	GLP1R inv ag 3.98µM
COc1ccc(-c2n[nH]c(C)c2-c2ccc(Cl)cc2)c(O)c1	GLP1R inv ag inconclusive, GLP1R cytotox inconclusive
CN1CCN(c2ccc(-c3cccc(NC(=O)COc4ccccc4)c3)nn2)CC1	GLP1R inv ag 11µM
CCCCN(CCCC)c1ncnc2nc[nH]c12	GLP1R inv ag 4.5µM
COC(=O)c1sc(S(=O)(=O)Nc2cccc(Cl)c2Cl)c(C(=O)OC)c1C	none (no result: GLP-1R agonist, PTHR1 agonist, GLP1R inv ag, IDH1 R132H inh, GLP1R cytotox)
COc1ccc(N(CC(=O)NCCSc2ccccc2)S(=O)(=O)c2ccccc2)c(OC)c1	GLP1R inv ag 10µM
O=C(C=C(C(=O)c1ccccc1)c1ccccc1)c1ccccc1	GLP1R inv ag 8.9µM

Assay outcomes from PubChem.
